Sampled rows, rich in hits. Any-hit rate of the full collection: about 20%.
CHX counter: counter-screen hit for Shiga toxin inhibitors, cycloheximide. cell reporter, cycloheximide protein synthesis inhibition counterscreen. max response, %. 12% of 300,000 active; in the data active = max response mostly above about 13%, no sharp cut-off; inactive = mostly below about 14%; note: read at 38.3 µM for the half of the compounds with a filed dose; 0% is about no effect
Pf growth 96h: P. falciparum growth inhibition at 96 hour, primary screen for plastid delayed-death inhibitors; AID 504834; P. falciparum luciferase reporter growth, 96 h; Potency, µM (titrated, usually from 28.7 µM), without a hit: top-dose activity change, negative = inhibition, most hits filed as inhibitors; 6.9% of 320,000 active; note: potency is the fitted concentration of half-maximal effect; % is set by controls: 0 for no effect and ±100 for the full control effect
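Two parasite generations (96 h, 37 C, 5% CO2) of compound exposure in infected erythrocytes (0.05% parasitemia, 2% hematocrit). Luciferase-reporter P. falciparum; decreased luminescence indicates inhibited growth, aimed at apicoplast-acting delayed death.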
HCMV antiviral: inhibitors of human cytomegalovirus; 4.5% of 410,000 active; activity change, negative = inhibition, % at 57.5 µM; HFF cells, HCMV-luciferase reporter, 72 h; active compounds read low; in the data active = activity change below about -60%; inconclusive = no clear call, values can overlap the other calls; inactive = above about -39%; note: % is set by controls: 0 for no effect and ±100 for the full control effect
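Two-dose cell screen: HFF monolayers treated with compounds and infected with luciferase-expressing HCMV at 1 PFU/cell, 72 h at 37C, then lysed for luciferase measurement.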
Pf growth 48h: P. falciparum growth inhibition at 48 hours (one generation) | P. falciparum luciferase growth in erythrocytes, 48 h | Potency, µM (titrated, usually from 28.7 µM), without a hit: at the top dose activity change, negative = inhibition, most hits filed as inhibitors | 5.9% of 310,000 active | AID 504832; note: potency is the fitted concentration of half-maximal effect; % is set by controls: 0 for no effect and ±100 for the full control effect
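A one-generation exposure of luciferase-tagged malaria parasites in RPMI 1640/Albumax erythrocyte culture, 37 C and 5% CO2. Inhibition is inferred from decreased luminescence after adding detection reagent.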
Shiga inhibitor: Shiga toxin inhibition. Vero cells, Shiga toxin protein synthesis inhibition reporter. inhibition, % at 38.7 µM. 9.2% of 290,000 active. AID 2315; in the data active = inhibition mostly above about 28%, no sharp cut-off; inactive = mostly below about 43%; note: 0% is about no effect
* marks the source's active call; other numbers are inactive results; i = inactive; u = inconclusive; x = no result shown; + = active, no number; ! = a repeat was not active. Unless noted, calls come from the whole dose curve; as a rule, active = well fitted inhibition curve with a large enough effect; inconclusive = small, poorly fitted or top-dose-only effect, or another doubt; inactive = no such curve, though single readings can be large or run the other way.

SMILES	CHX counter	Pf growth 96h	HCMV antiviral	Pf growth 48h	Shiga inhibitor
O=C(c1cnn2c(C(F)(F)F)cc(-c3cccs3)nc12)N1CCCC1	-1.5	-21.8%	u	-0.7%	-13.6
COc1ccccc1N1CCN(c2ccc3ccccc3n2)CC1	44.7*	179.7%	77.3	104.1%	70.0*
N#Cc1nc(/C=C/c2ccccc2)oc1NCCCN1CCOCC1	33.1*	18.9%	-36.8	22.0%	83.3*
O=C(OCc1ccc(Cl)cc1)c1cccnc1Cl	17.7*	-2.1%	u	16.7%	55.1
CC(NC(=O)c1ccccc1F)C(=O)O (configuration not stated)	-5.5	0.0%	36.3	24.1%	-24.8
C[C@H](NC(=O)COc1ccccc1)C(=O)OCC(=O)c1cc2ccccc2o1	x	x	9.0	x	x
Cn1cc(/C=C/C(=O)N2CCCC(C(=O)c3ccc(C(C)(C)C)cc3)C2)cn1 (configuration not stated)	9.4	19.5%	2.6	-18.9%	17.9
Cc1cccc(N2CCN(C(=O)NC(C)c3ccc(F)c(F)c3)CC2)c1C (configuration not stated)	-3.1	11.7µM*	8.0	11.7µM*	2.6
COc1ccc(CNC(=O)C2COc3ccccc3O2)cc1 (configuration not stated)	28.5*	-0.2%	139.8	74.1%	38.5*
C=CCn1c(=O)[nH]c2cc(C(=O)N3CCN(c4ccc(C(C)=O)cc4)CC3)ccc2c1=O	11.3	6.57µM*	13.0	x	12.6
CC1CCN(C(=O)Cn2cc(SCC(=O)Nc3ccccc3C(F)(F)F)c3ccccc32)CC1	x	x	-64.4*	x	x
O=C(CSCc1ccc([N+](=O)[O-])cc1)NC1CC1	-4.1	13.1µM*	u	-3.0%	10.3
O=C(Nc1ccc(C(F)(F)F)cc1)C1(c2cccs2)CCOCC1	x	x	-12.4	x	x
NNC(=O)Cn1nc(-c2ccccc2)c2ccccc2c1=O	-0.6	-6.7%	-34.1	-11.0%	-4.8
Cc1nn(-c2nc3ccccc3[nH]2)c(N)c1-c1ccc(Cl)cc1	46.3*	u	-67.7*	-63.4%	82.4*
COc1cc(/C=N/NC(=O)c2ccncc2)ccc1OCCN1CCCCC1	35.4*	26.9%	u	15.8%	+
Cc1ccccc1S(=O)Cc1ccc(C(=O)NCc2ccccc2Cl)o1 (configuration not stated)	x	x	1.9	x	x
c1ccc(CNc2nc(-c3ccccc3)nc3ccccc23)cc1	-4.6	-91.2%	u	u	x
CC(C)n1nnc2cc(C(=O)O)ccc21	11.0	x	x	x	-4.1
Cc1cccc(N2CC(C(=O)Nc3ccc(S(=O)(=O)Nc4nccs4)cc3)CC2=O)c1C (configuration not stated)	-8.6	26.1%	-23.9	-16.0%	21.7
COc1ccc(CN(C)CC(=O)Nc2sc3c(c2C#N)CCC3)c(OC)c1	4.1	-28.2%	-15.2	u	1.4
CN(CC(=O)NC(=O)NC1CCCCC1)CC(=O)Nc1ccc(Cl)cc1	x	4.15µM*	-15.4	u	x
O=C1C(=Cc2ccc(Cl)cc2)Cc2ccccc21	x	x	15.7	x	x
O=C(N/N=C/c1c[nH]c2ccccc12)c1ccc2c(c1)OCCO2	54.7*	125.7%	179.0	96.2%	93.5*
CCOC(=O)/C(=C/c1c[nH]c2ccccc12)NC(C)=O	1.5	51.9%	37.9	21.4%	8.9
SMILES	CHX counter	Pf growth 96h	HCMV antiviral	Pf growth 48h	Shiga inhibitor
COc1ccc(CN(C)C(=O)c2ccc(OCC(=O)Nc3cccc(C(F)(F)F)c3)c(OC)c2)cc1	x	x	-61.9*	x	x
CCc1nnc(NC(=O)c2cccc(OC)c2)s1	42.5*	u	41.7	224.1%	64.7*
O=C1CC(=C2c3ccccc3-c3ccccc32)C(=O)N1CCCCN1CCN(c2ccccc2)CC1	-0.6	6.57µM*	x	4.15µM*	-9.9
COC(=O)C1=C(C)N(C)C(C)=C(C(=O)OC)C1c1ccc(F)c(Br)c1	-1.1	-11.3%	11.0	9.28µM*	0.3
COc1ccc(C(C(=O)NC2CCCC2)N(C(=O)c2ccco2)c2ccc3c(c2)OCO3)cc1OC (configuration not stated)	-3.2	u	-75.0*	u	17.6
O=C(Cn1c(=O)n(-c2ccc(F)cc2)c(=O)c2sc3ccccc3c21)N1CCCC1	x	x	-13.0	x	x
O=C(O)/C=C/c1ccc(O)cc1	x	x	7.3	x	x
O=C(NN=Cc1c(O)ccc2ccccc12)C1CC1	x	x	-26.3	x	x
CCOc1ccc(S(=O)(=O)NCCCN2CCOCC2)cc1	2.1	7.6%	-11.2	2.2%	-1.8
S=C(NCCc1ccccc1)N1CCN(C2CCCCC2)CC1	-0.4	-0.3%	-21.4	u	-3.6
Cc1ccc(OCCN2CCOCC2)cc1C	16.8*	u	16.2	11.2%	39.6
CCOc1cc(CNCCCN2CCOCC2)cc(Cl)c1OCC(=O)NC(C)(C)C	-2.3	224.9%	1.2	u	-6.3
CC1CC(CC(=O)NNc2nc(-c3ccccc3)cs2)C(=O)O1 (configuration not stated)	-4.0	23.3%	18.6	9.4%	-2.2
COc1ccc(Nc2nc(N)nc(N)c2S(=O)(=O)c2ccccc2)cc1	x	x	-16.4	x	x
CCOC(=O)C(C(=O)OCC)C(Nc1cccc(Br)c1)c1ccccc1 (configuration not stated)	-3.0	85.3%	4.9	-10.9%	-26.4
CC1(C)N=C(c2ccc(F)cc2)C(=O)N1CC(=O)Nc1ccccc1Cl	x	x	16.0	x	x
NNc1nc2sc3c(c2c(=O)n1C1CCCCC1)CCN(Cc1ccccc1)C3	-2.1	1.17µM*	-12.5	u	9.1
FC(F)Oc1ccc(NC(=S)NC2CCSc3ccccc32)cc1 (configuration not stated)	7.3	-23.1%	-82.3*	1.6%	7.7
Cc1cc(C)nc(SCc2nnc(SCC(=O)Nc3nccs3)n2Cc2ccco2)n1	-3.2	-17.8%	41.7	-23.8%	-6.4
Cc1cc(C=O)c(C)n1-c1ccc(N2CCCCC2)c([N+](=O)[O-])c1	-3.2	u	-24.6	-1.9%	-7.8
O=C(c1ccc2nc(Cc3cccc(Cl)c3)oc2c1)N1CCC(O)CC1	-0.7	u	-21.1	-26.0%	-4.1
COc1ccc(-c2c(-c3ccc(OC)c(F)c3)c3ccccc3n2C)cc1	x	x	7.4	x	x
O=C(NCCC1=CCCCC1)C1CCN(S(=O)(=O)c2ccccc2C(F)(F)F)CC1	x	u	-26.3	10.4µM*	x

Screens (PubChem)
